# Results taken from PubChem BioAssay (EPA / NIEHS).
# Inconclusive results are not listed. Activity calls are given as the source filed them. How the source made its calls, unless noted: active means hit-call score of the fitted dose curve at least 0.9, where 1 is the maximum; inactive means score below 0.9.
# Assays:
# [1] = CCTE_Shafer_MEA_dev_per_burst_spike_percent: CCTE's Neural Network Formation Assay for Percent of Spikes in a Burst, Shafer Lab (AID 2284032)
# Outline: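 Value is trapezoidal AUC over recordings on days 5, 7, 9 and 12 of the well-mean fraction of spikes falling in single-electrode bursts; rat cortical cultures exposed continuously from plating, treatment renewed DIV 5 and 9, fitted downward against DMSO.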
# [2] = CCTE_Shafer_MEA_dev_active_electrodes_number: CCTE's Neural Network Formation Assay for Number of Active Electrodes, Shafer Lab (AID 2284040; active means hit-call score of the fitted dose curve at least 0.9, where 1 is the maximum)
# Outline: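 Developing rat cortical networks on MEAs, exposed DIV 0–12. Value is the AUC of active-electrode counts (≥5 spikes/min) from days 5, 7, 9, 12, relative to DMSO.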
# [3] = CCTE_Shafer_MEA_dev_per_burst_interspike_interval: CCTE's Neural Network Formation Assay for Burst Interspike Interval, Shafer Lab (AID 2284044)
# Outline: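 Spontaneous activity of maturing rat cortical networks is recorded on DIV 5, 7, 9 and 12 under chronic compound exposure beginning at plating. Endpoint: burst interspike interval well-mean, collapsed into trapezoidal AUC and fitted in the negative direction relative to DMSO.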
# [4] = CCTE_Shafer_MEA_dev_burst_duration_mean: CCTE's Neural Network Formation Assay for Mean Burst Duration, Shafer Lab (AID 2284045)
# Outline: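 Rat cortical cultures, 1.5 x 10^5 cells/well with laminin drop; continuous dosing days 0–12, media plus treatment refreshed DIV 5, 9. AxIS adaptive spike detection; mean single-electrode burst duration, AUC over four recordings, negative direction vs DMSO.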
# [5] = CCTE_Shafer_MEA_dev_interburst_interval_mean: CCTE's Neural Network Formation Assay for Mean Interburst Interval, Shafer Lab (AID 2284046);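 further: well-mean interburst interval of bursting electrodes as AUC over four recording days; curve fitted for decrease in interburst interval relative to DMSO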
# Outline: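 Rat cortical neurons, 1.5 x 10^5 cells/well, 48-well MEA; compound from day 0 through DIV 12, media and treatment renewed DIV 5/9. Recordings DIV 5, 7, 9, 12; well-mean interburst interval → trapezoidal AUC, loss direction vs DMSO.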
# [6] = CCTE_Shafer_MEA_dev_inter_network_spike_interval_mean: CCTE's Neural Network Formation Assay for Mean Inter-network Spike Interval, Shafer Lab (AID 2284047)
# Outline: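 Primary rat cortical neurons on PEI-coated 48-well MEAs (16 electrodes/well) were exposed from plating day 0 to DIV 12, with dosing renewed at DIV 5 and 9. Recordings at DIV 5, 7, 9, 12 were collapsed by trapezoidal AUC, loss-of-signal fit vs DMSO.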
# [7] = CCTE_Shafer_MEA_dev_network_spike_number: CCTE's Neural Network Formation Assay for Number of Network Spikes, Shafer Lab (AID 2284048);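 further: synchronized bursts across electrodes counted on days 5 7 9 12 and integrated as AUC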
# Outline: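 Rat cortical primary cultures on 48-well MEA (16 electrodes/well); continuous exposure DIV 0–12, full medium and treatment exchange DIV 5, 9. Readout: network spike count, AxIS adaptive detection, recordings DIV 5/7/9/12 collapsed to AUC; loss-of-signal fit, DMSO baseline.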
# [8] = CCTE_Shafer_MEA_dev_network_spike_peak: CCTE's Neural Network Formation Assay for Mean Number of Electrodes in Network Spike, Shafer Lab (AID 2284049)
# Outline: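 Network-spike peak electrode count from recordings on days 5, 7, 9 and 12 was combined as trapezoidal area under the curve. Rat cortical cultures were treated continuously from plating, with compound renewed at each feed (DIV 5, 9); fits versus DMSO.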
# [9] = CCTE_Shafer_MEA_dev_spike_duration_mean: CCTE's Neural Network Formation Assay for Mean Spike Duration, Shafer Lab (AID 2284051);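 further: mean network spike duration pooled as area under curve over DIV 5 to 12 recordings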
# Outline: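 Rat cortical primary cultures, 48-well MEA (16 electrodes/well); compound from plating, renewed DIV 5, 9. Network spike duration (AxIS adaptive detector) recorded DIV 5/7/9/12, combined as trapezoidal AUC; loss direction vs DMSO.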
# [10] = CCTE_Shafer_MEA_dev_network_spike_duration_std: CCTE's Neural Network Formation Assay for Standard Deviation of Network Spike Duration, Shafer Lab (AID 2284052);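 further: area under curve of spike duration SD across recording days 5 to 12; hits are decreases in network spike duration SD versus DMSO vehicle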
# Outline: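 Rat cortical cultures, 1.5 x 10^5 cells/well, exposed continuously from plating to DIV 12 with media/compound renewal at DIV 5, 9. Spontaneous activity recorded DIV 5/7/9/12, AxIS adaptive spike detector; AUC across days; negative direction vs DMSO.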
# [11] = CCTE_Shafer_MEA_dev_per_network_spike_spike_number_mean: CCTE's Neural Network Formation Assay for Mean Number of Spikes in a Network Spike, Shafer Lab (AID 2284053)
# Outline: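 Rat cortical primary cultures on 48-well MEA; compound from day 0, re-dosed with full media change DIV 5, 9. Recorded DIV 5, 7, 9, 12; spikes in 0.05 s window at network-spike peak ÷ total network spikes; AUC; loss vs DMSO.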
# [12] = CCTE_Shafer_MEA_dev_per_network_spike_spike_percent: CCTE's Neural Network Formation Assay for Percent of Spikes in a Network Spike, Shafer Lab (AID 2284054)
# Outline: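 Read-out: percent of spikes falling in a 0.05 s window at network-spike peak, from spontaneous MEA recordings on days 5, 7, 9 and 12; trapezoidal AUC; loss of signal versus DMSO. Rat cortical cultures, compound present throughout.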
# [13] = CCTE_Shafer_MEA_dev_mutual_information_norm: CCTE's Neural Network Formation Assay for Mutual Information Normalization, Shafer Lab (AID 2284091)
# Outline: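 Neurons from rat cortex were seeded at 1.5 x 10^5 cells/well onto PEI-coated MEAs in a laminin drop, then exposed to compound from day 0 for twelve days. Network recordings on four days gave mutual information, summarised by AUC relative to DMSO.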
# [14] = CCTE_Shafer_MEA_dev_correlation_coefficient_mean: CCTE's Neural Network Formation Assay for Mean Correlation Coefficient, Shafer Lab (AID 2284093)
# Outline: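 Rat cortical cultures, 1.5 x 10^5 cells/well, dosed from day 0 for 12 days. Spontaneous spikes recorded DIV 5/7/9/12; electrode-pair correlation coefficients averaged, AUC taken. Fit in loss direction vs DMSO.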
# [15] = IUF_NPC1b_proliferation_BrdU_72hr: Leibniz Research Institute for Environmental Medicine (IUF) 72-hour Neural Progenitor Cell Bromodeoxyuridine (BrdU) Proliferation Assay (NPC1b) (AID 2284207)
# Outline: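 Luminescent BrdU ELISA measured DNA synthesis during the last 16 h of a 72 h exposure of primary human neural progenitor spheres grown with EGF and FGF. Signal was fitted relative to DMSO controls.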
# [16] = IUF_NPC1a_proliferation_area_72hr: Leibniz Research Institute for Environmental Medicine (IUF) 72-hour Neural Progenitor Cell Proliferation Area Assay (NPC1a) (AID 2284208)
# Outline: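 Measured in 3D suspension: each well held one primary hNPC sphere grown with EGF and FGF at pH 7.2-7.6. Compound stayed on for 72 h, then area was imaged; spheres lacking growth factors defined reduced proliferation.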
# [17] = IUF_NPC1_viability_72hr: Viability Assessment at 72 hours in the Leibniz Research Institute for Environmental Medicine (IUF) Neural Progenitor Cell Proliferation Assay (NPC1) (AID 2284209)
# Outline: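 Alamar blue fluorescence (RFU) after 72 h exposure, normalized to DMSO baseline. hNPC spheres from GW 16-19 fetal cortex, single sphere per well in growth-factor medium; no compound renewal.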
# [18] = CCTE_Mundy_HCI_Cortical_Synap_Neur_Matur_NeuriteSpotCountPerNeuriteLength: CCTE's Synaptogenesis and Neurite Maturation Assay in rat cortical cells for Neurite Spot Count per Neurite Length, Mundy Lab (AID 2284210)
# Outline: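 Read-out: synaptophysin puncta counted along MAP2-stained neurites, normalised to neurite length, by automated high-content imaging. Rat cortical cells; AraC DIV 5; chemical dosing DIV 7; termination DIV 12. DMSO baseline.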
# [19] = CCTE_Mundy_HCI_Cortical_Synap_Neur_Matur_BPCount: CCTE's Synaptogenesis and Neurite Maturation Assay in rat cortical cells for Branch Point Count, Mundy Lab (AID 2284211)
# Outline: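 In this multiplexed morphology assay, cortical cells from rat receive chemicals at DIV 7 and are fixed at DIV 12, then immunostained and imaged; branch points are counted, with DMSO as baseline.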
# [20] = CCTE_Mundy_HCI_Cortical_NOG_NeuriteCount: CCTE's Neurite Outgrowth Assay in rat cortical cells for Neurite Count, Mundy Lab (AID 2284212);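 further: cells fixed about two days after chemical exposure began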
# Outline: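 Rat cortical primary cells; compound added 2 h post-plating, 1/10 dilution of working solution. Anti-betaIII-tubulin/AF488 ICC; ArrayScan neurite count vs DMSO.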
# [21] = CCTE_Mundy_HCI_Cortical_NOG_NeuriteLength: CCTE's Neurite Outgrowth Assay in rat cortical cells for Neurite Length, Mundy Lab (AID 2284213)
# Outline: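 First, rat primary cortical cells were plated and, 2 h later, given test chemical as a 1/10 dilution. Finally, βIII-tubulin immunostaining enabled automated imaging of neurite length.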
# [22] = CCTE_Mundy_HCI_Cortical_Synap_Neur_Matur_NeuriteLength: CCTE's Synaptogenesis and Neurite Maturation Assay in rat cortical cells for Neurite Length, Mundy Lab (AID 2284214)
# Outline: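 Read-out: high-content imaging of MAP2-labelled neurites, with synaptophysin and Hoechst co-stain, in rat cortical cultures fixed at DIV 12. Activity fitted in positive direction relative to DMSO baseline.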
structure (smiles),measurement,setting,value
C[C@@H]1CC[C@@H](C(C)(C)O)[C@H](O)C1,outcome,[1],inactive
same,outcome,[2],inactive
same,outcome,[3],inactive
same,outcome,[4],inactive
same,outcome,[5],inactive
same,outcome,[6],inactive
same,outcome,[7],inactive
same,outcome,[8],inactive
same,outcome,[9],inactive
same,outcome,[10],inactive
same,outcome,[11],inactive
same,outcome,[12],inactive
same,outcome,[13],inactive
same,outcome,[14],inactive
same,AC50,[15],8.23 µM (active)
same,outcome,[16],inactive
same,outcome,[17],inactive
same,outcome,[18],inactive
same,outcome,[19],inactive
same,outcome,[20],inactive
same,outcome,[21],inactive
same,outcome,[22],inactive
